# Measured values taken from PubChem BioAssay (NCI).
# The panel holds about 83,000 compounds, 20% with a hit somewhere; the sample as a whole holds those more often.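 Compound tested at a single concentration for 48 hours in 96-well plates; a percent growth value below 10 was scored as active.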 Values without a mark were called inactive. The source made the active and inactive calls.
# Test system: MDA-MB-468 breast
# Assay: NCI-60 one-dose screen, 48 h (100 = growth as untreated, 0 = no growth, -100 = all killed)
# Conditions: 10 µM unless noted
row,Compound,growth
1,NC(=O)c1ccc(NC(=O)c2oc3ccccc3c2-c2cnn(-c3ccccc3)c2)cc1,24.2% [50 µM]
2,N=C(N)c1ccc(-c2ccc(-c3cc(Cl)cc(Cl)c3)o2)nc1,-73.9% (active)
3,O=C(Nc1nccs1)c1noc2ccccc12,87.3%
4,COc1ccc2c(c1)N(CCO)C1=C(C(=O)OC1)C2c1ccccc1 (stereo unspecified),-14.2% (active)
5,C[C@]12CCc3nc(Nc4ccc(O)cc4)sc3C1=CC[C@@H]1[C@@H]2CC[C@]2(C)/C(=N/NC(N)=S)CC[C@@H]12,-58.2% (active)
6,COc1cccc(C2C3=C(COC3=O)N(CCO)c3cc4c(cc32)OCCO4)c1 (stereo unspecified),-52.9% (active)
7,Cn1cc(-c2nc(-c3c[nH]c4ncccc34)cs2)c2cc(F)ccc21,-22.6% (active)
8,Cc1c(C)c2c(c(C)c1NC(=O)/C=C\C(=O)O)CCC(C)(CCCC(C)CCCC(C)CCCC(C)C)O2 (stereo unspecified),-45.3% (active)
9,CC(=O)Nc1cc2c(cc1Cl)Cc1cc(Cl)ccc1-2,-50.2% (active)
10,COc1ccc(-c2cc(-c3ccc(OC)cc3)c3sc(=O)[nH]c3n2)cc1,96.4%
11,COc1cccc2c1CN(C(=O)c1ccc(O)c(C(=O)N3Cc4ccc(OCCC[P+](c5ccccc5)(c5ccccc5)c5ccccc5)cc4C3)c1)C2,-2.86% (active)
12,O=c1c(N=Nc2nccs2)c(-c2ccccc2)[nH]n1-c1nc(-c2ccccc2)cs1,29%
13,CC1CCN(C(=S)SCC(=O)NC(=O)c2ccccc2)CC1,119%
14,O=C1CCN2C(=O)Nc3ccccc3C2C1 (stereo unspecified),109%
15,CCN(CC)CCNC(=O)c1ccc(-c2nc3ccc4[nH]ncc4c3c3c2CCCC3)cc1,17.4%
16,O=C(CCCCCCNC(=O)C(O)(O)C(F)(F)F)Nc1ccc(-c2ccccc2)cc1,-10.5% (active)
17,O=S(=O)(Nc1ccc(Br)cc1)c1ccc(-c2cnc(C3CC3)o2)cc1,-12.4% (active)
18,O=C(O)CCCCCNC(=O)OCc1ccccc1,116%

row,Compound,growth
1,O=C(CCl)Nc1ccc2c(Nc3cc(O)ccc3Cl)ncnc2c1,-61.7% (active)
2,CN1CCN(c2ccc(/C=C/C(=O)c3ccc(O)cc3)cc2)CC1,89.5%
3,COc1cccc(-c2nc3sccn3c2-c2ccnc(NCCNS(=O)(=O)c3cccc(Cl)c3)c2)c1,42.4%
4,COc1cccc(-c2nc3sccn3c2-c2ccnc(NCCCNS(=O)(=O)c3ccc(Cl)cc3)c2)c1,34.3%
5,Cl.[Pt].[c-]1ccccc1-c1ccccn1.c1ccc(P(c2ccccc2)C([PH+](c2ccccc2)c2ccccc2)[PH+](c2ccccc2)c2ccccc2)cc1,-6.8% (active)
6,COc1cc(-c2nn(C(=O)NS(=O)(=O)c3ccccc3)cc2-c2ccncc2)ccc1Cl,68%
7,O=C(/C=C\c1cc(Br)ccc1O)/C=C/c1cc(Br)ccc1O,-65% (active)
8,Cc1[nH]c(=S)[nH]c(=O)c1C,112%
9,O=C(CCl)Nc1ccc(Cc2ccc(NC(=O)CCl)cc2)cc1,-36.8% (active)
10,OC(CN1CCCC2CCCCC21)c1cc2ccccc2c2ccccc12 (stereo unspecified),-24.4% (active)
11,c1ccc2cc3c(Nc4ccc(N5CCOCC5)cc4)ccnc3cc2c1,87.9%
12,O=S(=O)(NCCCNc1nccc(-n2ccc3cccnc32)n1)c1cccc(C(F)(F)F)c1,108%
13,CC(=O)OCC(=O)[C@@]1(O)CC[C@H]2[C@@H]3CC[C@@H]4C[C@H](O)CC[C@]4(C)[C@H]3C(=O)C[C@@]21C,98.1%
14,C/C=C/C=C1\C[C@H]2CO[C@H](O2)C1=O,103%
15,C=CCn1c(SCC(=O)Nc2ccc(C(=O)/C=C/c3cc(OC)c(OC)c(OC)c3)cc2)nnc1-c1cc(-c2ccc(OC)cc2)nc2ccccc12,103%
16,CC[C@@H](C(=O)[C@@H](C)[C@@H](O)[C@H](C)[C@@H]1O[C@@H]([C@@H](CC)C(=O)NCCc2ccc(F)cc2)CC[C@@H]1C)C1O[C@]2(C=CC(=O)[C@]3(CC[C@@](C)([C@H]4CC[C@](O)(CC)[C@H](C)O4)O3)O2)[C@H](C)C[C@@H]1C (stereo partly specified),13.5%
17,C=CCn1c(SCC(=O)Nc2ccc(C(=O)/C=C/c3cc(OC)c(OC)c(OC)c3)cc2)nnc1-c1cc(-c2ccc(S(C)(=O)=O)cc2)nc2ccccc12,88.8%
18,CS(=O)(=O)Nc1cc(-c2ccc3ncc(C#N)c(NCc4ccccc4)c3c2)cnc1Cl,-53.9% (active)
